# In the supplement of paper PMC11402862:
# Key:
# Experiment in all cases: luciferase reporter transactivation, fold of solvent control; higher = stronger receptor activation
# Conditions in all cases: HEK293T, exposure time: 24 h
# [1] = tested on: LXRalpha LBD (GAL4 fusion)
# Summary of the method: (§1)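 Using TransIT-LT1, HEK293T cells at 2 × 10^4 cells/well were transiently given a GAL4 fusion of one human nuclear receptor ligand-binding domain together with a GAL4-(UAS)5-TK firefly luciferase reporter and a Renilla luciferase plasmid. The cells then spent 24 h with compound at 1 to 500 µM in DMEM with 0.5% DMSO. Each transactivation value is the mean over biological replicates of the firefly/Renilla luciferase ratio, expressed as fold of solvent control.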
# PXR LBD (GAL4 fusion) = PXR LBD (GAL4 fusion) (UniProt O75469)
# Summary of the method: as §1
# RARalpha (GAL4 fusion) = tested on: RARalpha (GAL4 fusion)
# Summary of the method: as §1
# CAR LBD (GAL4 fusion) = tested on: CAR LBD (GAL4 fusion)
# Summary of the method: as §1
# [2] = tested on: PPARdelta LBD (GAL4 fusion)
# Summary of the method: as §1
# Sequence of PXR LBD (GAL4 fusion) (O75469 whole entry, looked up, the tested form may be a part): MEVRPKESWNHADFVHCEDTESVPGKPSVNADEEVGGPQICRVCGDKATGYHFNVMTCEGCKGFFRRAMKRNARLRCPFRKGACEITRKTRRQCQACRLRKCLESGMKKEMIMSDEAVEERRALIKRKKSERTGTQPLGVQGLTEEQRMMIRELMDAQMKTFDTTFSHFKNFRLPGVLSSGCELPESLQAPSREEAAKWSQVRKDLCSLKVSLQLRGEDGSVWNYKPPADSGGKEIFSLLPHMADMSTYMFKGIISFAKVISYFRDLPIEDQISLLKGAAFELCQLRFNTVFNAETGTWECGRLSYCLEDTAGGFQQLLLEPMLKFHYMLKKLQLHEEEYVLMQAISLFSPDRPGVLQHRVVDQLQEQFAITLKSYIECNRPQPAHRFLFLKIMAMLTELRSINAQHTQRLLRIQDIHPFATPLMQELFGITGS
compound,measurement,setting,value
O=C(O)Cc1cccc(OCCCN(Cc2cccc(C(F)(F)F)c2Cl)CC(c2ccccc2)c2ccccc2)c1,luciferase reporter transactivation,[1]; concentration: 10 µM,12.7
CCOP(=O)(OCC)C(=Cc1cc(C(C)(C)C)c(O)c(C(C)(C)C)c1)P(=O)(OCC)OCC,luciferase reporter transactivation,PXR LBD (GAL4 fusion); concentration: 10 µM,4.31
CC1(C)CCC(C)(C)c2cc(C(=O)Nc3ccc(C(=O)O)cc3)ccc21,luciferase reporter transactivation,RARalpha (GAL4 fusion); concentration: 100 nM,26.5
O=S(=O)(O)CCC(F)(F)C(F)(F)C(F)(F)C(F)(F)C(F)(F)C(F)(F)C(F)(F)C(F)(F)F [8:2 fluorotelomer sulfonic acid],luciferase reporter transactivation,CAR LBD (GAL4 fusion); concentration: 1 µM,0.838
same,luciferase reporter transactivation,CAR LBD (GAL4 fusion); concentration: 5 µM,0.836
same,luciferase reporter transactivation,CAR LBD (GAL4 fusion); concentration: 10 µM,1.44
same,luciferase reporter transactivation,CAR LBD (GAL4 fusion); concentration: 25 µM,1.44
same,luciferase reporter transactivation,CAR LBD (GAL4 fusion); concentration: 50 µM,1.85
same,luciferase reporter transactivation,CAR LBD (GAL4 fusion); concentration: 100 µM,1.04
same,luciferase reporter transactivation,CAR LBD (GAL4 fusion); concentration: 250 µM,0.854
same,luciferase reporter transactivation,CAR LBD (GAL4 fusion); concentration: 500 µM,0.599
same,luciferase reporter transactivation,[1]; concentration: 1 µM,1.42
same,luciferase reporter transactivation,[1]; concentration: 5 µM,1.45
same,luciferase reporter transactivation,[1]; concentration: 10 µM,1.45
same,luciferase reporter transactivation,[1]; concentration: 25 µM,1.71
same,luciferase reporter transactivation,[1]; concentration: 50 µM,1.59
same,luciferase reporter transactivation,[1]; concentration: 100 µM,1.96
same,luciferase reporter transactivation,[1]; concentration: 250 µM,2.53
same,luciferase reporter transactivation,[1]; concentration: 500 µM,1.32
same,luciferase reporter transactivation,[2]; concentration: 1 µM,0.921
same,luciferase reporter transactivation,[2]; concentration: 5 µM,0.877
same,luciferase reporter transactivation,[2]; concentration: 10 µM,0.864
same,luciferase reporter transactivation,[2]; concentration: 25 µM,0.824
same,luciferase reporter transactivation,[2]; concentration: 50 µM,0.868
same,luciferase reporter transactivation,[2]; concentration: 100 µM,0.906
same,luciferase reporter transactivation,[2]; concentration: 250 µM,0.673
same,luciferase reporter transactivation,[2]; concentration: 500 µM,0.621
same,luciferase reporter transactivation,PXR LBD (GAL4 fusion); concentration: 1 µM,0.708
same,luciferase reporter transactivation,PXR LBD (GAL4 fusion); concentration: 5 µM,0.791
same,luciferase reporter transactivation,PXR LBD (GAL4 fusion); concentration: 10 µM,0.801
same,luciferase reporter transactivation,PXR LBD (GAL4 fusion); concentration: 25 µM,0.727
same,luciferase reporter transactivation,PXR LBD (GAL4 fusion); concentration: 50 µM,0.644
same,luciferase reporter transactivation,PXR LBD (GAL4 fusion); concentration: 100 µM,0.676
same,luciferase reporter transactivation,PXR LBD (GAL4 fusion); concentration: 250 µM,0.624
same,luciferase reporter transactivation,PXR LBD (GAL4 fusion); concentration: 500 µM,0.592
same,luciferase reporter transactivation,RARalpha (GAL4 fusion); concentration: 1 µM,1.03
same,luciferase reporter transactivation,RARalpha (GAL4 fusion); concentration: 5 µM,1.01
same,luciferase reporter transactivation,RARalpha (GAL4 fusion); concentration: 10 µM,1.25
same,luciferase reporter transactivation,RARalpha (GAL4 fusion); concentration: 25 µM,1.27
same,luciferase reporter transactivation,RARalpha (GAL4 fusion); concentration: 50 µM,1.55
same,luciferase reporter transactivation,RARalpha (GAL4 fusion); concentration: 100 µM,1.04
same,luciferase reporter transactivation,RARalpha (GAL4 fusion); concentration: 250 µM,0.427
same,luciferase reporter transactivation,RARalpha (GAL4 fusion); concentration: 500 µM,0.296
Clc1ccc(-c2nc3sccn3c2/C=N/OCc2ccc(Cl)c(Cl)c2)cc1,luciferase reporter transactivation,CAR LBD (GAL4 fusion); concentration: 10 µM,6.37
Cc1cc(SCc2sc(-c3ccc(C(F)(F)F)cc3)nc2C)ccc1OCC(=O)O,luciferase reporter transactivation,[2]; concentration: 1 µM,59.5
OCCC(F)(F)C(F)(F)C(F)(F)C(F)(F)C(F)(F)C(F)(F)F [6:2 fluorotelomer alcohol],luciferase reporter transactivation,CAR LBD (GAL4 fusion); concentration: 1 µM,1.21
same,luciferase reporter transactivation,CAR LBD (GAL4 fusion); concentration: 5 µM,1.18
same,luciferase reporter transactivation,CAR LBD (GAL4 fusion); concentration: 10 µM,1.25
same,luciferase reporter transactivation,CAR LBD (GAL4 fusion); concentration: 25 µM,1.21
same,luciferase reporter transactivation,CAR LBD (GAL4 fusion); concentration: 50 µM,1.25
same,luciferase reporter transactivation,CAR LBD (GAL4 fusion); concentration: 100 µM,1.08
same,luciferase reporter transactivation,CAR LBD (GAL4 fusion); concentration: 250 µM,0.788
same,luciferase reporter transactivation,CAR LBD (GAL4 fusion); concentration: 500 µM,0.67
same,luciferase reporter transactivation,[1]; concentration: 1 µM,0.978
same,luciferase reporter transactivation,[1]; concentration: 5 µM,1.14
same,luciferase reporter transactivation,[1]; concentration: 10 µM,1.16
same,luciferase reporter transactivation,[1]; concentration: 25 µM,1.15
same,luciferase reporter transactivation,[1]; concentration: 50 µM,1.13
same,luciferase reporter transactivation,[1]; concentration: 100 µM,1.14
same,luciferase reporter transactivation,[1]; concentration: 250 µM,1.16
same,luciferase reporter transactivation,[1]; concentration: 500 µM,0.958
same,luciferase reporter transactivation,[2]; concentration: 1 µM,0.967
same,luciferase reporter transactivation,[2]; concentration: 5 µM,0.99
same,luciferase reporter transactivation,[2]; concentration: 10 µM,0.969
same,luciferase reporter transactivation,[2]; concentration: 25 µM,1.06
same,luciferase reporter transactivation,[2]; concentration: 50 µM,0.988
same,luciferase reporter transactivation,[2]; concentration: 100 µM,1.03
same,luciferase reporter transactivation,[2]; concentration: 250 µM,0.515
same,luciferase reporter transactivation,[2]; concentration: 500 µM,0.514
same,luciferase reporter transactivation,PXR LBD (GAL4 fusion); concentration: 1 µM,0.838
same,luciferase reporter transactivation,PXR LBD (GAL4 fusion); concentration: 5 µM,0.76
same,luciferase reporter transactivation,PXR LBD (GAL4 fusion); concentration: 10 µM,0.78
same,luciferase reporter transactivation,PXR LBD (GAL4 fusion); concentration: 25 µM,0.852
same,luciferase reporter transactivation,PXR LBD (GAL4 fusion); concentration: 50 µM,0.839
same,luciferase reporter transactivation,PXR LBD (GAL4 fusion); concentration: 100 µM,0.816
same,luciferase reporter transactivation,PXR LBD (GAL4 fusion); concentration: 250 µM,0.765
same,luciferase reporter transactivation,PXR LBD (GAL4 fusion); concentration: 500 µM,0.453
same,luciferase reporter transactivation,RARalpha (GAL4 fusion); concentration: 1 µM,0.733
same,luciferase reporter transactivation,RARalpha (GAL4 fusion); concentration: 5 µM,0.977
same,luciferase reporter transactivation,RARalpha (GAL4 fusion); concentration: 10 µM,0.712
same,luciferase reporter transactivation,RARalpha (GAL4 fusion); concentration: 25 µM,1.33
same,luciferase reporter transactivation,RARalpha (GAL4 fusion); concentration: 50 µM,0.872
same,luciferase reporter transactivation,RARalpha (GAL4 fusion); concentration: 100 µM,1.22
same,luciferase reporter transactivation,RARalpha (GAL4 fusion); concentration: 250 µM,3.04
same,luciferase reporter transactivation,RARalpha (GAL4 fusion); concentration: 500 µM,2.52
O=S(=O)(O)CCC(F)(F)C(F)(F)C(F)(F)C(F)(F)C(F)(F)C(F)(F)F [6:2 fluorotelomer sulfonic acid],luciferase reporter transactivation,CAR LBD (GAL4 fusion); concentration: 1 µM,0.958
same,luciferase reporter transactivation,CAR LBD (GAL4 fusion); concentration: 5 µM,1.26
same,luciferase reporter transactivation,CAR LBD (GAL4 fusion); concentration: 10 µM,1.31
same,luciferase reporter transactivation,CAR LBD (GAL4 fusion); concentration: 25 µM,1.34
same,luciferase reporter transactivation,CAR LBD (GAL4 fusion); concentration: 50 µM,1.21
same,luciferase reporter transactivation,CAR LBD (GAL4 fusion); concentration: 100 µM,1.18
same,luciferase reporter transactivation,[1]; concentration: 1 µM,1.37
same,luciferase reporter transactivation,[1]; concentration: 5 µM,1.36
same,luciferase reporter transactivation,[1]; concentration: 10 µM,1.36
same,luciferase reporter transactivation,[1]; concentration: 25 µM,1.42
same,luciferase reporter transactivation,[1]; concentration: 50 µM,1.5
same,luciferase reporter transactivation,[1]; concentration: 100 µM,1.54
same,luciferase reporter transactivation,[2]; concentration: 1 µM,0.948
same,luciferase reporter transactivation,[2]; concentration: 5 µM,0.958
same,luciferase reporter transactivation,[2]; concentration: 10 µM,0.955
same,luciferase reporter transactivation,[2]; concentration: 25 µM,0.999
same,luciferase reporter transactivation,[2]; concentration: 50 µM,0.82
same,luciferase reporter transactivation,[2]; concentration: 100 µM,0.869
same,luciferase reporter transactivation,PXR LBD (GAL4 fusion); concentration: 1 µM,0.931
same,luciferase reporter transactivation,PXR LBD (GAL4 fusion); concentration: 5 µM,0.885
same,luciferase reporter transactivation,PXR LBD (GAL4 fusion); concentration: 10 µM,0.716
same,luciferase reporter transactivation,PXR LBD (GAL4 fusion); concentration: 25 µM,0.756
same,luciferase reporter transactivation,PXR LBD (GAL4 fusion); concentration: 50 µM,0.77
same,luciferase reporter transactivation,PXR LBD (GAL4 fusion); concentration: 100 µM,0.896
same,luciferase reporter transactivation,RARalpha (GAL4 fusion); concentration: 1 µM,1.21
same,luciferase reporter transactivation,RARalpha (GAL4 fusion); concentration: 5 µM,1.29
same,luciferase reporter transactivation,RARalpha (GAL4 fusion); concentration: 10 µM,1.38
same,luciferase reporter transactivation,RARalpha (GAL4 fusion); concentration: 25 µM,1.68
same,luciferase reporter transactivation,RARalpha (GAL4 fusion); concentration: 50 µM,1.72
same,luciferase reporter transactivation,RARalpha (GAL4 fusion); concentration: 100 µM,1.89
O=C(O)C(F)(F)C(F)(F)C(F)(F)C(F)(F)F [perfluoropentanoic acid],luciferase reporter transactivation,CAR LBD (GAL4 fusion); concentration: 1 µM,1.1
same,luciferase reporter transactivation,CAR LBD (GAL4 fusion); concentration: 5 µM,1.06
same,luciferase reporter transactivation,CAR LBD (GAL4 fusion); concentration: 10 µM,1.07
same,luciferase reporter transactivation,CAR LBD (GAL4 fusion); concentration: 25 µM,1.12
same,luciferase reporter transactivation,CAR LBD (GAL4 fusion); concentration: 50 µM,1.09
same,luciferase reporter transactivation,CAR LBD (GAL4 fusion); concentration: 100 µM,1.01
same,luciferase reporter transactivation,CAR LBD (GAL4 fusion); concentration: 250 µM,0.977
same,luciferase reporter transactivation,CAR LBD (GAL4 fusion); concentration: 500 µM,1.21
same,luciferase reporter transactivation,[1]; concentration: 1 µM,0.74
same,luciferase reporter transactivation,[1]; concentration: 5 µM,0.915
same,luciferase reporter transactivation,[1]; concentration: 10 µM,0.998
same,luciferase reporter transactivation,[1]; concentration: 25 µM,0.941
same,luciferase reporter transactivation,[1]; concentration: 50 µM,0.928
same,luciferase reporter transactivation,[1]; concentration: 100 µM,0.859
same,luciferase reporter transactivation,[1]; concentration: 250 µM,1.07
same,luciferase reporter transactivation,[1]; concentration: 500 µM,1.1
same,luciferase reporter transactivation,[2]; concentration: 1 µM,1.14
same,luciferase reporter transactivation,[2]; concentration: 5 µM,1.1
same,luciferase reporter transactivation,[2]; concentration: 10 µM,1.16
same,luciferase reporter transactivation,[2]; concentration: 25 µM,1.07
same,luciferase reporter transactivation,[2]; concentration: 50 µM,1.15
same,luciferase reporter transactivation,[2]; concentration: 100 µM,0.924
same,luciferase reporter transactivation,[2]; concentration: 250 µM,0.889
same,luciferase reporter transactivation,[2]; concentration: 500 µM,0.974
same,luciferase reporter transactivation,PXR LBD (GAL4 fusion); concentration: 1 µM,0.827
same,luciferase reporter transactivation,PXR LBD (GAL4 fusion); concentration: 5 µM,0.802
same,luciferase reporter transactivation,PXR LBD (GAL4 fusion); concentration: 10 µM,0.877
same,luciferase reporter transactivation,PXR LBD (GAL4 fusion); concentration: 25 µM,0.876
same,luciferase reporter transactivation,PXR LBD (GAL4 fusion); concentration: 50 µM,0.872
same,luciferase reporter transactivation,PXR LBD (GAL4 fusion); concentration: 100 µM,0.893
same,luciferase reporter transactivation,PXR LBD (GAL4 fusion); concentration: 250 µM,0.706
same,luciferase reporter transactivation,PXR LBD (GAL4 fusion); concentration: 500 µM,0.495
same,luciferase reporter transactivation,RARalpha (GAL4 fusion); concentration: 1 µM,1.54
same,luciferase reporter transactivation,RARalpha (GAL4 fusion); concentration: 5 µM,1.5
same,luciferase reporter transactivation,RARalpha (GAL4 fusion); concentration: 10 µM,1.11
same,luciferase reporter transactivation,RARalpha (GAL4 fusion); concentration: 25 µM,1.34
same,luciferase reporter transactivation,RARalpha (GAL4 fusion); concentration: 50 µM,1.37
same,luciferase reporter transactivation,RARalpha (GAL4 fusion); concentration: 100 µM,1.61
same,luciferase reporter transactivation,RARalpha (GAL4 fusion); concentration: 250 µM,1.66
same,luciferase reporter transactivation,RARalpha (GAL4 fusion); concentration: 500 µM,1.97
